Measured values reported in PubChem BioAssay (NCATS).
Results filed as inconclusive are left out. A number with no mark means an inactive call. Active and inactive are the calls of the source. Calls come from the whole dose curve; as a rule, active = well fitted inhibition curve with a large enough effect in the signal ratio, with a control signal flat (not every such curve was filed as active); inconclusive = small, poorly fitted or top-dose-only effect, or effect the other way, or a change in a side signal; inactive = flat fitted curve, though single readings scatter; the % refers to the signal ratio.

target: Glucocorticoid receptor (Homo sapiens) (UniProt P04150); test: qHTS assay for small molecule antagonists of glucocorticoid receptor signaling (AID 588533); details: HeLa MMTV-bla, GRE beta-lactamase ratio, antagonist mode, 18 h; series mostly up to 76.8 µM; activity change, negative = inhibition: at the top concentration
Excerpt: NIH Chemical Genomics Center [NCGC] U.S. Environmental Protection Agency [EPA] National Institutes of Environmental Health Sciences [NIEHS] National Toxicology Program [NTP] NCGC Assay Overview The Glucocorticoid receptor (GR), a nuclear receptor subfamily member and its natural ligands includes […] etc. The GR is a validated drug target for inflammation. GR ligands such as dexamethasone are clinically available as anti-inflammatory drugs. Glucocorticoids implicate a role in carbohydrate, protein and lipid metabolisms and programmed cell death. They are also a component of many chemotherapy regimens for the treatment of leukemias, lymphomas, and myelomas because of their role in the induction of apoptosis.
NCGC Assay Protocol Summary Using a beta-lactamase reporter-gene under control of glucocorticoid response element (GRE), a cell-based assay [CellSensor MMTV-bla HeLa cell line assay developed by Invitrogen] was used to measure GR ligands signaling. CellSensor MMTV-bla HeLa cells were used with assay medium containing 1% charcoal/dextran treated FBS, 0.1 mM NEAA, 1 mM sodium pyruvate and 25mM HEPES. The assay was performed in clear bottom black Greiner 1536-well plates. Library compounds were measured for their ability to inhibit the reporter gene activity. Compounds were screened in a titration series in 1536-well format. […] Data was normalized relative to Dexamethasone control (2 nM, 100%), and DMSO only wells (basal, 0%). Concentration-response titration points for each compound were fitted to the Hill equation yielding concentrations of half-maximal inhibition (IC50) and maximal response (efficacy) values. qHTS protocol for GR beta-lactamase assay in antagonist mode [Step] [Parameter] [Value] [Description] 1. Reagent; 5 uL; 1500 cells/well 2. Incubation; 37 C for 3-5 hrs 3. Compounds; 23 nL; 0.59 nM to 92 uM 4. […] Agonist (Stimulator); 1uL; Dexamethasone at 2 nM (final) concentration 6. Incubation; 37 C for 18 hrs 7. Detection reagent; 1 uL of CCF4-dye 8. Incubation; RT for 2 hrs 9. Detection; Fluorescence; Envision plate reader
% is set by controls: 0 for no effect and ±100 for the full control effect.

Sequence of Glucocorticoid receptor (Homo sapiens) (P04150 whole entry, looked up): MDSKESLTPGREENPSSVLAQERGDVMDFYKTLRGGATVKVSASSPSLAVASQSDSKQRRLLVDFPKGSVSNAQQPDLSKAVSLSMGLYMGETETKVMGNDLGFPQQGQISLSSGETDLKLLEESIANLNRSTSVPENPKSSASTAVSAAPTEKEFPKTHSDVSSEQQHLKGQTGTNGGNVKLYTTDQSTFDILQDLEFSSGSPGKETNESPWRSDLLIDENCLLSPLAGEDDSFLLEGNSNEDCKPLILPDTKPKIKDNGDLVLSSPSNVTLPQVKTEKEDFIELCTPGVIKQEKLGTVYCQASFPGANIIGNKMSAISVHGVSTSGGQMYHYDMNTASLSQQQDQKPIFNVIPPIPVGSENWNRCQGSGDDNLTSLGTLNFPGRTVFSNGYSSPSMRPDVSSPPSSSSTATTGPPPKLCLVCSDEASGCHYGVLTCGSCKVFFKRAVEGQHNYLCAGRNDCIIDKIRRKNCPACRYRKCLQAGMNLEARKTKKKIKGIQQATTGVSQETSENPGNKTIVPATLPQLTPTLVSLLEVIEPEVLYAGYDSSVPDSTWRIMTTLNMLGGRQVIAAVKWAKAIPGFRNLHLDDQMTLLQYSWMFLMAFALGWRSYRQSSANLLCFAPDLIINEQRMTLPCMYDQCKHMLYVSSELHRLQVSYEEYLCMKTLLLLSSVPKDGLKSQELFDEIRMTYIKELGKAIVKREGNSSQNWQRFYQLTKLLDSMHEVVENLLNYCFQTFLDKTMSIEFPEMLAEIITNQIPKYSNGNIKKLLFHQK

Row | Structure (SMILES) | Potency | activity change, negative = inhibition
1 | O=C(O)c1cc(O)c2ccccc2c1O | 44.7 µM (active) | 
2 | COC(=O)c1ccccc1S(=O)(=O)NC(=O)Nc1nc(OC(F)F)cc(OC(F)F)n1 |  | 11.8%
3 | O=C1CCC(C2CCCCC2)CC1 |  | 3.06%
4 | Cc1ccc2c(c1)C(=O)OC2=O |  | 6.92%
5 | CCCCCCCCCCO | inactive | 
6 | CCCCCCCC[Si](OCC)(OCC)OCC |  | -14.1%
7 | C=CCOc1nc(OCC=C)nc(OCC=C)n1 |  | 13.3%
8 | O=C(Cl)c1cc(Cl)cc(Cl)c1 |  | -0.406%
9 | CC(C)(C)[C@H](O)[C@H](Cc1ccc(Cl)cc1)n1cncn1 | inactive | 
10 | C1CCC2(CCCCO2)OC1 |  | 11.5%
11 | CCCCCCCCC(=O)O |  | -3.65%
12 | CC(C)(C)c1n[nH]c(=O)n(N)c1=O |  | 0.272%
13 | COC(=O)c1ccccc1C(=O)O |  | -3.9%
14 | CCCCOCCOCCO |  | 15.9%
15 | C=CCOC(=O)CC(C)C |  | -2.15%
16 | S=C([S-])NCCNC(=S)[S-].[Mn+2] | inactive | 
17 | C=C(C)C(=O)OCCOC(=O)C(=C)C |  | -8.51%
18 | c1cc(-c2ccncc2)ccn1 |  | 0.0684%
19 | Nc1ccc(N)c2c1C(=O)c1c(N)ccc(N)c1C2=O |  | 26%
20 | CCCCCCCC/C=C\CCCCCCCCCCCCC |  | 5.37%

Row | Structure (SMILES) | Potency | activity change, negative = inhibition
21 | O=C(O)c1ccc2c(c1)C(=O)OC2=O |  | -2.59%
22 | CC(=O)N(CCN(C(C)=O)C(C)=O)C(C)=O |  | 9.15%
23 | CCCCOC(=O)/C=C\C(=O)OCCCC |  | 4.56%
24 | NCCCCCCCCCCCC(=O)O |  | 8.21%
25 | Nc1cc(Cl)nc(C(=O)O)c1Cl |  | 7.4%
26 | CCCCCCCCCCCCCCCCCC(N)=O |  | 18.2%
27 | C[Si](C)(C)N[Si](C)(C)C |  | -4.76%
28 | O=C1NC(=O)C(Cc2ccc(OCCN3COc4ccccc4C3=O)cc2)S1 (stereo not given) |  | 9.94%
29 | Cc1ccc(N)c(S(=O)(=O)O)c1 |  | 18.1%
30 | C=C[Si](OCCOC)(OCCOC)OCCOC |  | 0.401%
31 | CC(C)=CCC/C(C)=C\CO |  | 3.98%
32 | O=C(O)CN(CCO)CCN(CC(=O)O)CC(=O)O |  | -0.892%
33 | C=C(C)C(=O)OCCCCCCCCCCCC |  | 4.05%
34 | CC/C=C\CCOC(=O)c1ccccc1O |  | -1.3%
35 | C[Si](Cl)(Cl)c1ccccc1 |  | -28.4%
36 | CCCCCCCCCCCCCCN(C)C |  | 3.61%
37 | O=C(c1ccccc1)c1ccc(O)c(O)c1O |  | -24.2%
38 | CCNc1nc(NC(C)CC)nc(OC)n1 (stereo not given) |  | 1.83%
39 | OC1CCC(C2CCCCC2)CC1 (stereo not given) |  | 3.04%
40 | CCCCCCCCCCCCCCCC |  | 5.39%
